Reference: the supplement of paper PMC3334620
Over roughly 33,000 sequences, “E-score (-0.5 to 0.5)” has its median near -0.0034; the highest 2% begin near 0.25. What follows is part of a selection rich in the highest values, with near analogues and random picks from the rest.

target: T1, Yap3 (UniProt P38749); test: PBM E-score (8-mer binding enrichment) (E-score (-0.5 to 0.5)); higher = stronger / more preferred TF binding; details: protein concentration: 100 nM; construct: GST-full length
T1 sequence: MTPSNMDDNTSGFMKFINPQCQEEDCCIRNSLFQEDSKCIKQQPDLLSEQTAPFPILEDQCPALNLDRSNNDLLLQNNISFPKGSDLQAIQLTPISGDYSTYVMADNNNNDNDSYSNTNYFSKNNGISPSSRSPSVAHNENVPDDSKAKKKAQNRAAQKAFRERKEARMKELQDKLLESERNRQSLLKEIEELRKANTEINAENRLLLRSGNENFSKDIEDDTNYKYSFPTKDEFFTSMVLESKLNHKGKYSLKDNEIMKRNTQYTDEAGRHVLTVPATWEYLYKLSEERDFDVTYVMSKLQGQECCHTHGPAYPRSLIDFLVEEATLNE
Method: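 Universal 'all 10-mer' protein binding microarrays (Agilent AMADID 015681) probed with GST-tagged S. cerevisiae TFs (full-length or DBD) made by in vitro transcription/translation (PURExpress), about 100-200 nM. Bound TF was detected with fluorescent anti-GST. Each ungapped 8-mer (which stands for itself and its reverse complement) is scored by the PBM enrichment score (E-score), a modified Wilcoxon-Mann-Whitney statistic from -0.5 to +0.5, computed with the Universal PBM Analysis Suite. Scale: above 0.35 generally sequence-specific binding.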

Sequence	PBM E-score
GTTATGTA	0.151
ACTTGCTA	-0.0697
GACGCTGC	-0.0366
CTTTGTCA	0.15
ATATAATA	0.299
ATTATTTG	0.197
TATGTAAA	0.262
GTAGTCAA	-0.0796
TGAGCTCA	0.0969
CTATCAAG	0.067
AAACGGAT	0.277
ACCTATTA	0.11
AGTCGCAC	-0.233
AAGGCTTA	0.0457
ACGACCTG	-0.18
GGAGCGCA	-0.261
GACAAGAA	0.127
TGGTAGAA	-0.0125
ATACCACC	0.086
CTCCTACC	-0.275
ACGAAGAT	0.0321
ACGCACCC	-0.243
GTATGATA	0.282
AATGAGAC	-0.0964
ATGGCCGA	0.0282
ACGCGTTA	0.0763

Sequence	PBM E-score
ATTATGCA	0.0948
GTTTGAGA	-0.0917
AGAAGGCA	-0.115
AAGGACAC	-0.0338
CCCTTTTC	-0.00476
ACATTTTC	0.125
CTAAATAA	0.155
ATTTTAAC	0.149
ATCATTAA	0.207
GGTAATCA	0.189
CGGTTGAG	-0.052
AGAATATA	0.14
AATCCGGG	-0.242
CGCGTAAA	0.255
AAGGCCCC	-0.285
CGCTCGAG	0.0723
GCTCCTCC	-0.294
GTTACGAA	0.181
ATAAGAAT	0.207
CCCCCTAA	-0.291
ATAAATTA	0.365
GCACGTAA	0.0393
CATCTGGC	-0.066
CAAAATTA	0.163
AACTAAAA	0.148
AGTTACAC	0.0567

Sequence	PBM E-score
CTGTGTTA	0.162
ATTTTTAA	0.295
AAATGAGT	0.23
GGAACAAC	0.157
ACGTAATA	0.44
AAGTCTCC	-0.0848
ATTTTACC	0.297
ATACCTAC	-0.0217
TCAGTAGA	0.0364
GAACCAAC	0.00249
ATGATTAA	0.274
ACAGAAAA	0.198
AATGAGCA	-0.00708
CCAGGTCC	-0.307
AATTATGT	0.164
AACTATAA	0.186
CCTCGCTC	0.0543
GCGTCTCC	-0.0737
AAGATGAT	0.0727
CCGGAAAA	0.106
TGACGTAA	0.368
ATACCTAA	0.273
AGTAATGC	0.13
GTGCAGCA	-0.204
GGGAAATA	0.0786
ATAATTCA	0.282

Sequence	PBM E-score
ATCGACTA	0.0167
AAAAATAT	0.342
CACGAACA	0.192
AATTATCG	0.267
ACAACTGC	0.0481
ATCGGGCG	-0.21
CTTATAAA	0.187
TGTCGAAA	-0.0162
GTTTATTA	0.268
CAGACCTC	-0.181
AGGTATAA	0.0868
GTTTTATA	0.139
GTGAGCTA	0.0321
AATTATCT	0.237
ATGTGGAC	-0.0215
CATATCAA	0.275
ATCCTCTC	-0.0398
ACAATTTA	0.193
CCTTCTCG	-0.134
ATTTAATA	0.302
TATATGGA	0.108
ACATTTTA	0.259
ACAAAACA	0.202
GTATAGTA	0.143
ATGAAAAG	0.122
CATGACCC	-0.0127

Sequence	PBM E-score
CCAAATTA	0.192
ATAATATC	0.194
GCGGAAAA	0.245
AATTTATA	0.294
AGTTAGTA	0.195
ATTTTATG	0.21
CATAGAAA	0.268
TAACACTA	0.245
CGTGCGAG	-0.0121
CTATAAAA	0.0227
AGTCAGGG	-0.185
CAATATTG	0.213
GCTCCTAA	-0.265
ACGCACGC	0.262
CAAATTAG	0.122
GTAATTGA	0.115
AAAGAAAT	0.26
AATACACC	0.272
ATTAAAAG	0.0983
AATTAGTC	0.303
AGCCAACG	0.0109
AATATGTC	0.111
CGAATATA	0.148
CTATTTAA	0.0559
CTAAAGTA	-0.0221
CGTAATTC	0.296

Sequence	PBM E-score
AGAAATTA	0.202
ACAAATAT	0.274
AGATATTA	0.162
ACGGTAGA	-0.0586
AATTAGAA	0.0871
AAAGAGAT	-0.0227
GTTCACAA	0.043
CCAAAGAA	0.124
CGCTGTCA	-0.151
CTGTTTCA	0.0525
GGTCGCGA	0.0906
CTTACTAC	0.211
CTACTGCC	-0.0886
GACTCTTA	0.141
AGTATTAC	0.26
CTTTAATC	0.152
GAATTGCA	0.101
CCTTACTA	0.281
ATACATAA	0.285
ACAATACA	0.0763
ACAATTAG	-0.0417
GGGATTGA	-0.173
CAATAATA	0.237
ATTATGTC	0.198
TCATTAAA	0.258
CATTCACG	-0.0375

Sequence	PBM E-score
ACATAATC	0.293
AGGTTCTG	-0.122
AATTAATC	0.0963
AGATTATG	0.129
ATTCAGAA	0.0683
CGCTAACA	0.118
ATTACAAG	0.166
ACGTAAAG	0.184
AACCATAA	0.15
AATAGTTA	0.0935
AGTAACCC	-0.00628
CGGGTGGC	-0.289
ACCAAAAT	0.0693
AAACGATA	0.0765
ACTAATTG	0.167
ATTACTGG	-0.0154
AGCGAGCC	-0.122
ACGCGAAT	0.106
GATTACGC	0.108
GTATCTTA	0.267
AAGGAGCG	0.00726
